Among the test systems are T-47D breast; BT-549 breast; MDA-MB-435 melanoma; SW-620 colon; MCF7 breast; HCT-116 colon; HCC-2998 colon; KM12 colon.
Test in all cases: NCI-60 one-dose screen, 48 h (100 = growth as untreated, 0 = no growth, -100 = all killed)
Common to all, as to details: 10 µM unless noted

The structures appear in SMILES notation. This is part of a sample that, as a whole, favours compounds with a hit. Of some 83,000 tested, about 20% had one in any assay.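 Activity criterion: percent growth below 10, measured after cells in 96-well plates were exposed to a single compound concentration for 48 hours.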 Unmarked numbers belong to inactive results. Activity calls are given as the source filed them.

Consider `C/C(=N\NC(=O)c1ccccc1O)c1cccc(/C(C)=N/NC(=O)c2ccccc2O)n1`, for which the growth in the assay with T-47D breast was 41.8%; in the assay with BT-549 breast, -2.08% (active); with MDA-MB-435 melanoma it was 40%; in the assay on SW-620 colon it was 31.2%; in the assay on MCF7 breast, 44.3%; in the assay on HCT-116 colon, 27.1%. For the same molecule, the growth is 18.4% with HCC-2998 colon and 22.6% with KM12 colon.
Regarding `O=C1c2c(c3c4ccccc4[nH]c3c3ccc4ccccc4c23)C(=O)N1CCN1CCCCC1`, the growth in the assay on T-47D breast was 13.6%; with BT-549 breast it was 78.9%; in the assay with MDA-MB-435 melanoma, 67.2%; in the assay on SW-620 colon, 30.5%; in the assay on MCF7 breast, 17.1%; with HCT-116 colon it was 23.1%. The growth was -0.0363% (active) in the assay with HCC-2998 colon and 48% with KM12 colon.
With `COc1cc(OC)c2sc(-c3ccc(-n4cncc4-c4ccc(OC)c(OC)c4)cc3)nc2c1`, the growth was 29.7% in the assay with T-47D breast; 44.5% in the assay with BT-549 breast; 53.3% with MDA-MB-435 melanoma; 55.7% in the assay with SW-620 colon; 44.5% in the assay with MCF7 breast; 40.8% in the assay with HCT-116 colon. For the same molecule, the growth with HCC-2998 colon is 76.4%; with KM12 colon, 52.8%.
`O=C(NNC(=O)c1ccc(-n2cc(-c3ccccc3)nn2)cc1)Nc1ccccc1`: the growth is 102% in the assay with T-47D breast; 97.9% in the assay with BT-549 breast; 105% with MDA-MB-435 melanoma; 101% in the assay on SW-620 colon; 99.4% in the assay on MCF7 breast; 94.3% in the assay on HCT-116 colon. The growth is 116% in the assay with HCC-2998 colon and 107% in the assay on KM12 colon.
With `CC[C@@H](C(=O)[C@@H](C)[C@@H](O)[C@H](C)[C@@H]1O[C@@H]([C@@H](CC)C(=O)NCCc2ccc(F)cc2)CC[C@@H]1C)C1O[C@]2(C=CC(=O)[C@]3(CC[C@@](C)([C@H]4CC[C@](O)(CC)[C@H](C)O4)O3)O2)[C@H](C)C[C@@H]1C` (stereo not given in full), the growth in the assay with T-47D breast is 15%; in the assay on BT-549 breast, 54.1%; in the assay with MDA-MB-435 melanoma, 39.3%; in the assay with SW-620 colon, 40.4%; in the assay with MCF7 breast, 18.4%; with HCT-116 colon, 16.9%. The growth in the assay with HCC-2998 colon was 63.8%; with KM12 colon, 42.6%.
For `CN(C)Cc1ccc(NC(=O)c2cncc(C#Cc3cnc(N)c4ncccc34)c2)cc1F`, the growth with T-47D breast was 105%; in the assay with BT-549 breast, 132%; in the assay with MDA-MB-435 melanoma, -89.3% (active); with SW-620 colon, 96.9%; in the assay with MCF7 breast, -46% (active); in the assay on HCT-116 colon it was 81.4%. Besides, the growth was 91% with HCC-2998 colon and -83.3% (active) in the assay on KM12 colon.
Regarding `CC(C)(C)c1cc(-c2nc3ccc(N4CCN(S(C)(=O)=O)CC4)cc3[nH]2)cc(C(C)(C)C)c1O`, the growth is 76.6% with T-47D breast; 102% with BT-549 breast; 94% in the assay with MDA-MB-435 melanoma; 97.2% in the assay with SW-620 colon; 76.4% in the assay with MCF7 breast; 81.7% with HCT-116 colon. Further, the growth with HCC-2998 colon was 103%; with KM12 colon, 27.6%.
In the case of `CCCCOC(=O)OCc1cc(=O)c(O)co1`, the growth is 90.8% in the assay on T-47D breast; 110% in the assay on BT-549 breast; 102% with MDA-MB-435 melanoma; 103% in the assay with SW-620 colon; 94.5% in the assay with MCF7 breast; 106% with HCT-116 colon. For the same molecule, the growth in the assay with HCC-2998 colon was 106%; with KM12 colon, 104%.
`N#Cc1c(-c2cccs2)cc(-c2cccnc2)[nH]c1=O`: the growth with T-47D breast was 103%; with BT-549 breast, 102%; in the assay with MDA-MB-435 melanoma, 102%; with SW-620 colon, 101%; in the assay with MCF7 breast, 92.4%; in the assay on HCT-116 colon it was 104%. Further, the growth with HCC-2998 colon was 114%; in the assay on KM12 colon it was 106%.
Take `Brc1ccc2[nH]cc(-c3nonc3-c3c[nH]c4ccccc34)c2c1`: the growth with T-47D breast is 5.65% (active); in the assay with BT-549 breast it was 73.9%; in the assay with MDA-MB-435 melanoma it was 47.1%; with SW-620 colon, 60.4%; with MCF7 breast it was 29.3%; in the assay with HCT-116 colon, 36.9%. The results for the growth with HCC-2998 colon and in the assay with KM12 colon were 21.5% and 16%, respectively.
Take `CCCCN[C@H]1CC[C@@]2(C)[C@@H](CC[C@@]3(C)[C@H]2[C@H](O)C[C@H]2/C(=C(\CCC=C(C)C)C(=O)OC)[C@@H](OC(C)=O)C[C@@]23C)[C@@H]1C`: the growth is 105% with T-47D breast; 93.5% with BT-549 breast; 98% with MDA-MB-435 melanoma; 95.9% in the assay with SW-620 colon; 90.8% in the assay with MCF7 breast; 102% in the assay on HCT-116 colon. Further, the values for the growth with HCC-2998 colon and in the assay with KM12 colon were 99.3% and 104%, respectively.
For the molecule `C#Cc1cccc(Nc2ncnc3ccc(-c4cncc(NS(C)(=O)=O)c4)cc23)c1`, the growth was -5.8% (active) with T-47D breast; 19.2% with BT-549 breast; 44.8% with MDA-MB-435 melanoma; 31.1% with SW-620 colon; 10.9% in the assay on MCF7 breast; 11% in the assay with HCT-116 colon. For the same molecule, the growth was 45.5% in the assay with HCC-2998 colon and 36.1% with KM12 colon.
Consider `Cc1ccc(Cc2cnc(NC(=O)c3cc(Br)cs3)s2)cc1`, for which the growth in the assay on T-47D breast is 44.4%; in the assay on BT-549 breast it was 37.1%; with MDA-MB-435 melanoma, -16.5% (active); in the assay with SW-620 colon, 42%; with MCF7 breast, 30.3%; with HCT-116 colon, 32.9%. Also, the growth in the assay with HCC-2998 colon is 82.9%; in the assay on KM12 colon it was 47.3%.
In the case of `CN(C)CCNc1nc2c3cc(Cl)ccc3nn2c2ccccc12`, the growth with T-47D breast was 86.6%; in the assay on BT-549 breast it was 73%; in the assay on MDA-MB-435 melanoma it was 65.3%; with SW-620 colon it was 23.7%; in the assay with MCF7 breast, 35.3%; in the assay with HCT-116 colon, 22.9%. Besides, the growth was 56.3% in the assay with HCC-2998 colon and 39.5% with KM12 colon.
For the molecule `Cc1nc2sc(C(=O)Nc3cccc(Cl)c3C)c(N)c2cc1C(=O)c1ccccc1`, the growth in the assay with T-47D breast is 36.8%; in the assay with BT-549 breast, 7.58% (active); in the assay on MDA-MB-435 melanoma, -37.4% (active); in the assay with SW-620 colon, 27%; in the assay on MCF7 breast, 11.1%; with HCT-116 colon, 13.1%. In addition, the growth in the assay on HCC-2998 colon is 7.04% (active); with KM12 colon, 13%.

The values are drawn from PubChem BioAssay (NCI).
